Compound activity (PubChem BioAssay)
D3 ag = D3 dopamine receptor (human) agonism; D3R DiscoveRx beta-arrestin cells, luminescence, 90 min; max activation, %; hit rate 0.58% among 410,000; in the data active = max activation above about 30%; note: 0% is about no effect
Target sequence (P35462 whole entry, looked up): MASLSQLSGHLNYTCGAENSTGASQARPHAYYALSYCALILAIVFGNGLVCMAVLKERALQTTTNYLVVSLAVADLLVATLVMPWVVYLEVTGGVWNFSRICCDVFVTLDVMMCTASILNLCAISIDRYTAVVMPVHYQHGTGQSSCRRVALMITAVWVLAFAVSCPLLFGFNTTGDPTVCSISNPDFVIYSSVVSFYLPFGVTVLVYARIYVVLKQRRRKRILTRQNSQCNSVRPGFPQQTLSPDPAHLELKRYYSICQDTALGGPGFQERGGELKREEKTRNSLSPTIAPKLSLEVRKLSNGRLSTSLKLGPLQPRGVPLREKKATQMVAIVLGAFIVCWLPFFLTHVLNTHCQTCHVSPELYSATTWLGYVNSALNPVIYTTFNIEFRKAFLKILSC
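Agonist-mode cell screen: cells plated at 1500/well and incubated overnight at 37 °C, then exposed to library compounds for 90 min at 37 °C. Detection reagent was added for 30–60 min at room temperature, and luminescence was read.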
IL-1B inflam inh = inflammasome signaling inhibition, IL-1 beta readout. THP-1 LPS/ATP IL-1B secretion, AlphaLISA, 16 h; active compounds read low. activity change, % at 57.5 µM. hit rate 4.7% among 360,000. AID 743279; in the data active = activity change below about -50%; inconclusive = mostly about -30% to -49%; note: % is set by controls: 0 for no effect and ±100 for the full control effect
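THP-1 cells pretreated 1 hr with compounds (up to 57.5 uM final), then stimulated with LPS (250 ng/mL final) plus ATP (1.25 mM final); secreted IL-1B measured by AlphaLISA after 16 hr, decreased signal indicating inhibition.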
S2 tox = viability counter-screen for ATXN expression inhibitors; hit rate 0.49% among 400,000; S2 cells (HEK-293 line with an ATXN2-luciferase reporter) viability, CellTiter-Fluor protease fluorescence, 24 h; AID 651635; Potency, µM (doses to about 56.7 µM), actives largely listed as cytotoxic; note: potency is the fitted concentration of half-maximal effect; nearly all actives have a fitted effect of over 40% in size
ATXN2 expr inh = inhibitors of ATXN2 expression | hit rate 0.72% among 360,000 | HEK-293 ATXN2-luciferase reporter, luminescence, 24 h | Potency, µM (top dose mostly 57 µM), for inactives: top-dose activity change, negative = inhibition, hits mostly inhibitors; note: potency is the fitted concentration of half-maximal effect; % is set by controls: 0 for no effect and ±100 for the full control effect; nearly all actives have a fitted effect of over 55% in size
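ATXN2-luciferase reporter cells (luciferase flanked by upstream and downstream ATXN2 gene portions) were treated 24 h at 37 °C with compounds at up to 57 uM. SteadyGlo luminescence gave expression; GF-AFC fluorescence gave viability.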
DRD3 antagonist = blocks the human D3 dopamine receptor; P35462; D3R cells, DiscoveRx beta-arrestin luminescence, antagonist mode; active compounds read low; hit rate 2.5% among 360,000; max response, negative = inhibition, %; in the data active = max response below about -50%; inconclusive = no clear call, values can overlap the other calls; note: % is set by controls: 0 for no effect and ±100 for the full control effect
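Cells expressing the human receptor were seeded at 1500 cells/well, incubated overnight at 37 degrees C in 5% CO2, then exposed to library compounds with dopamine controls for 90 minutes at 37 degrees C before luminescent detection.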
a7 integrin act = activators of alpha7 integrin expression for muscular dystrophy. alpha7betagal myoblasts, beta-gal FDG fluorescence, 48 h. Potency, µM (titrated, usually from 38.3 µM), for the others: at the top dose activation, actives largely listed as activators. hit rate 0.064% among 350,000;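 note: potency is the fitted concentration of half-maximal effect; 100% = response of the positive control SU9516; nearly all actives have a fitted effect of over 60% in size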
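alpha7betagal+/- myoblasts (passage 13, 250/well) treated 48 h at 37C with compounds at 1:260 dilution of DMSO stock. Lysed, then beta-galactosidase activity read as FDG fluorescence (ex 480/em 540) after 30 min, with pre-read for autofluorescence.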
An asterisk follows results filed as active; i = inactive; ? = inconclusive; . = not tested or not shown; [ ] = another dose, or the depositor's remark. Compounds with a hit are over-represented: about 7% of the library has one in this group of screens. Unless noted, calls come from the whole dose curve; as a rule, active = well fitted curve in the direction sought with a large enough effect; inconclusive = small, poorly fitted or top-dose-only effect, or another doubt; inactive = no such curve, though single readings can be large; an effect the other way counts as inactive or inconclusive.

SMILES | D3 ag | IL-1B inflam inh | S2 tox | ATXN2 expr inh | DRD3 antagonist | a7 integrin act
O=C(NC(c1ccc(Cl)cc1)c1ccsc1)C1CCN(CCOc2ccc(Cl)cc2)CC1 (stereo not given) | -16 | -68* | ? | ? | -84* | .
CNC(=O)c1[nH]cnc1C(=O)N[C@@H](Cc1ccccc1)C(=O)OC(C)(C)C | -4 | 54 | i | -4% | 3 | -20%
Cc1cc(C)c(NC(=O)c2cc(S(=O)(=O)N3CCN(c4ccccc4F)CC3)ccc2F)c(C)c1 | 6 | . | i | 8% | . | .
CC(=O)Nc1nc(COc2ccccc2)cs1 | 5 | -5 | i | 23% | 18 | 18%
CN(CC(=O)Nc1ccc(F)cc1)C(=O)c1ccncc1 | -12 | 45 | i | 4% | 8 | 13%
CC(C)c1ccc(NC(=S)NC2CCN(Cc3ccccc3)CC2)cc1 | -21 | -89* | i | 0% | ? | -47%
COc1cccc(OC)c1OCCCNC1CCCC1 | -23 | -4 | i | -19% | -55* | -8%
CN(C1=C(NC(=O)c2ccc(Cl)cc2)C(=O)c2ccccc2C1=O)c1ccccc1 | -21 | -74* | ? | ? | -52* | -56%
O=C(c1cc(-c2ccncc2)nc2ccccc12)N1CCN(Cc2ccccc2)CC1 | 3 | -60* | i | -8% | 52 | -14%
Cc1ccc(-n2c(C)cc(C(=O)CSc3n[nH]c(N)n3)c2C)cc1 | 39* | 9 | i | 44% | 33 | -45%
COc1ccccc1N1CCN(C[C@@H](O)COc2cccc3ccccc23)CC1 | . | . | i | . | . | .
COc1ccccc1CCn1cnc(Cc2ccccc2)c1C(C)C | -4 | -52* | . | ? | 8 | .
CC1(C)CC(=O)C2=C(C1)OC(N)=C(C#N)C21CCN(Cc2ccccc2)CC1 | 12 | 0 | i | 21% | -21 | -17%
CCCCn1nc(NC(=O)c2cccs2)c2cc3ccccc3nc21 | -6 | -94* | . | 4% | 11 | 6%[7.66 µM]
O=C1OC(Nc2ccc3c(c2)OCO3)c2ccccc21 (stereo not given) | -1 | -124* | i | -6% | ? | -44%
FC(F)Oc1ccc(NC(=S)NC2CCCCCCC2)cc1 | -12 | -91* | i | -37% | 5 | 2%
COCCN(C(=O)COC(=O)c1cccc2ccccc12)c1c(N)n(Cc2ccccc2)c(=O)[nH]c1=O | -2 | 7 | i | -2% | 3 | -20%
CCOP(=O)(OCC)c1nc(-c2cccc([N+](=O)[O-])c2)oc1N1CCCCC1 | 0 | 0 | i | . | 4 | 15%
O=C(CBr)N1CCc2ccccc2C(c2ccccc2)C1 (stereo not given) | -7 | 15 | i | 6% | 6 | 1%
CCCCNC(=O)c1ccc(-c2nc(CN3CCc4ccccc43)c(C)o2)cc1 | 7 | . | i | -13% | . | .
O=C(NCc1cccnc1)c1ccc(-c2ccc(Cl)cc2)o1 | -4 | -2 | i | . | 0 | -7%
CC(C)(C)c1cc(C(=O)NNc2cccc(Cl)c2)n(Cc2ccccc2)n1 | 10 | -68* | . | 46% | -16 | -10%
CCN(Cc1ccccc1)C(=O)COC(=O)Cn1cnc2ccccc21 | 7 | -16 | i | -6% | 3 | -13%
COC(=O)c1c(-c2ccc(Cl)cc2)noc1N1CCN(c2ccc(OC)cc2)CC1 | 69* | . | i | 4% | . | .
CCN(CC)S(=O)(=O)c1ccc(-c2csc(C)n2)cc1 | -4 | 5 | i | . | -4 | ?
SMILES | D3 ag | IL-1B inflam inh | S2 tox | ATXN2 expr inh | DRD3 antagonist | a7 integrin act
C=C[C@@H]1c2c(F)cccc2N(S(=O)(=O)c2ccc(C)cc2)[C@H](c2ccc(OC(C)=O)cc2)C1(C#N)C#N | 1 | -7 | 32µM* | ? | ? | -25%
FC(F)(F)c1cccc(CNC(=S)Nc2ccccc2)c1 | -7 | -79* | i | -9%[11.3 µM] | -7 | 10%
COc1ccccc1CNC(=O)Nc1nc(C(N)C(C)C)cs1 (stereo not given) | -5 | -51* | ? | -10% | ? | .
COc1ccccc1C(=O)NC1CC2CCCC(C1)N2Cc1ccccc1 (stereo not given) | 4 | 33 | ? | . | -112* | -15%
COc1cccc(Cn2c3ccc(NC(=O)Cc4cc(OC)ccc4OC)cc3c(=O)n2C)c1 | 3 | -78* | ? | -12% | 12 | .
O=C1N(Cc2cccc(Cl)c2)C[C@@H]2C[C@@H](c3cccc4ncccc34)N3CCC[C@@]123 | -8 | -74* | i | -35% | -2 | 20%
Cc1occc1-c1nnc(SCC(=O)N(C)c2ccccc2)o1 | 1 | -7 | i | 0% | 13 | 14%
CN(C)S(=O)(=O)c1cccc(C(=O)NCC(=O)NC2CCN(Cc3ccccc3)CC2)c1 | -20 | 19 | i | -13% | -8 | -6%
COc1ccc(NC(=O)Nc2cccc3[nH]c([C@@H]4O[C@H](CO)[C@@H](O)[C@H](O)[C@H]4O)nc23)cc1OC1CCCC1 | -3 | 41 | i | 12% | 12 | .
COC(=O)C[C@H]1c2ccccc2S(=O)(=O)N1c1cccc(OC)c1 | 0 | 15 | ? | 6% | 13 | -9%
COc1ccc(OC)c(Nc2cc(C)c3ccccc3n2)c1 | -5 | -6 | i | . | -13 | -3%
O=C(COc1ccccc1[N+](=O)[O-])Nc1ccc(N2CCN(C(=O)c3cccs3)CC2)cc1 | 34* | ? | ? | ? | 73 | -57%
Cc1cc(C(=O)NCc2cccs2)nn1C | 18 | 6 | i | 9% | -14 | 3%
COc1ccc(CCC(C)NCCc2ccc(Cl)cc2Cl)cc1 (stereo not given) | -3 | -51* | . | . | 0 | -83%
Cc1ccsc1C(=O)N/N=C/C=C/c1ccccc1[N+](=O)[O-] | -6 | -4 | i | 16% | -85* | 0%
O=C(OCCN1CCCCC1)c1cccc(Cl)c1 | -6 | -2 | i | . | -102* | -53%
O=C(O)c1ccc(CNCc2ccc(Cl)cc2)s1 | -3 | . | i | 4% | . | .
O=[N+]([O-])c1ccc2nc(NN=Cc3ccc(O)cc3)sc2c1 | -4 | -96* | i | -17% | -52* | -59%
COC(=O)C[C@@H]1C=C[C@@H](NC(C)=O)[C@@H](CO)O1 | 10 | 4 | . | . | 7 | .
c1ccc(CCNCC2COc3ccccc3O2)cc1 (stereo not given) | -3 | -16 | i | 15% | -85* | 41%
